Assay results from the supplement of paper PMC10338343.
± gives the standard deviation.

System: MILI (PIWIL2) piRISC loaded with L1MC piRNA (26 nt)
Test: pre-steady-state target cleavage rate (min^-1); guide: L1MC piRNA 5'p-UAACUAAAUACUAUGCAAGCUGUAGG; MIWI and MILI are mouse PIWI proteins and EfPiwi is from a freshwater sponge; tags in brackets are library labels; higher = faster piRNA-guided slicing of the target
Conditions: auxiliary factor: 500 nM mouse GTSF1
Method: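 Cleave-'n-Seq: a library of target RNAs (target site embedded in constant flanks, ACAGCATTCCGCGTTAGTGATATCCG... 5' flank; DNA-blocked outside the site) at 0.1 nM was incubated with 1 nM active mouse MILI or MIWI piRISC (synthetic 5'-monophosphorylated piRNA guide) with or without 500 nM mouse GTSF1 at 33 °C for 1 min to 16 h. Uncleaved targets were sequenced and normalised to non-target controls, and the pooled three trials were fitted to a burst-and-steady-state model to give the pre-steady-state cleavage rate (min^-1; k3 is constrained to at most 1e-4). Sequence is the target site only; target names encode pairing extent (gX:gY) and contiguous / 1-mismatch / 2-mismatch / bulge geometry. Fits with R² ≤ 0 are excluded.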

Sequence | pre-steady-state target cleavage rate
UCCUGGUACAGCUUGCAUAGAUUUUAGUUA | 0.0355 ± 0.0097
UCCUGGAUGUCGUUGCAUAGUAUUUAGUUUA | 0.178 ± 0.018
UCCUGGAUGAGCUUGCUAUGUAUUUAGUUA | 0.00711 ± 0.0026
UCCUGGUACAGCAUUGCAUAGUAUUUAGUUA | 0.257 ± 0.039
UCCUGGAUGUCGAUGCAUAGUUUUUAGUUA | 0.0108 ± 0.0042
UCCUGGAUGUCGUUGCAAAGUAUUAAGUUA | 0.0094 ± 0.0044
UCCUCCUACAGCUUGCAUAGUAUUUAGAUA | 0.205 ± 0.035
UCCUGGAACAGCUUGGAUAGUAUUUAGUUA | 0.27 ± 0.013
UCCUCCUACAGGUUGCAAAGUAUUUAGUUA | 0.142 ± 0.0086
UCCUGGAACAGCUUGGUUAGUAUUUAGUAA | 0.188 ± 0.035
UCCUGGAACUGCUUGCAUAGUAUUUACAAA | 0.0945 ± 0.022
UCCUGGUACAGCUUGUAUAGUAUUUAGUUA | 0.242 ± 0.017
UCCUGGAUGUGCUCGCAUAGUAUUUAGUUA | 0.155 ± 0.018
UCCUGCUACAGCUUGCAUAGUAUCUAGUUA | 0.265 ± 0.033
UCCUCCUACAGCUUGCAUAAUAUUUAGUUA | 0.292 ± 0.026
UCCUGGAACAGCUUGCAUAGUACUUUAGUUA | 0.168 ± 0.015
UCCUGGAUGAGCUUGCAUAGUAUAUUAGUUA | 0.158 ± 0.017
UCCUGGUUCAGCUUGCAAAGUAUUUAGUUA | 0.137 ± 0.018
UCCUCGAACAGCUUGCAUAGUAUUUAGUAA | 0.242 ± 0.015
UCCUGGAUGUGCUUGCAUAGUAUUUUAGUUA | 0.101 ± 0.018

Same assay, conditions: auxiliary factor: none (no GTSF1)

Sequence | pre-steady-state target cleavage rate
UCCUGGUACAGCUUGCAUAGAUUUUAGUUA | 0.00346 ± 0.0029
UCCUGGAUGUCGUUGCAUAGUAUUUAGUUUA | 0.0103 ± 0.0039
UCCUGGAUGAGCUUGCUAUGUAUUUAGUUA | 0.00524 ± 0.0027
UCCUGGUACAGCAUUGCAUAGUAUUUAGUUA | 0.0159 ± 0.0049
UCCUGGAUGUCGAUGCAUAGUUUUUAGUUA | 0.0052 ± 0.002
UCCUCCUACAGCUUGCAUAGUAUUUAGAUA | 0.00357 ± 0.003
UCCUGGAACAGCUUGGAUAGUAUUUAGUUA | 0.0119 ± 0.0026
UCCUCCUACAGGUUGCAAAGUAUUUAGUUA | 0.00921 ± 0.002
UCCUGGAACAGCUUGGUUAGUAUUUAGUAA | 0.00709 ± 0.0024
UCCUGGUACAGCUUGUAUAGUAUUUAGUUA | 0.0121 ± 0.0031
UCCUGGAUGUCGAACGCUAGUAUUUAGUUA | < 0.0001
UCCUGGAUGUGCUCGCAUAGUAUUUAGUUA | 0.00981 ± 0.0026
UCCUGCUACAGCUUGCAUAGUAUCUAGUUA | 0.00553 ± 0.0025
UCCUCCUACAGCUUGCAUAAUAUUUAGUUA | 0.00352 ± 0.0022
UCCUGGAACAGCUUGCAUAGUACUUUAGUUA | 0.00486 ± 0.0022
UCCUGGAUGUCGAACCAAGUAUUUAGUUA | < 0.0001
UCCUGGUUCAGCUUGCAAAGUAUUUAGUUA | 0.0176 ± 0.0038
UCCUCGAACAGCUUGCAUAGUAUUUAGUAA | 0.00453 ± 0.0022
UCCUGGAUGUGCUUGCAUAGUAUUUUAGUUA | 0.0102 ± 0.0031
